Screening data (PubChem)
Only some compounds are listed: those with a hit (about 18% of all), similar ones and a draw of the others.
TDP1 cell noCPT: qHTS for Inhibitors of human tyrosyl-DNA phosphodiesterase 1 (TDP1): qHTS in cells in absence of CPT. actives 15% (n = 420,000). Potency, µM (titrated, usually from 46.2 µM), without a hit: top-dose activity change, negative = growth inhibition, actives largely listed as inhibitors. AID 686978, 2013. DT40 Tdp1-/- hTDP1 cells, no CPT, ATP luminescence, 48 h; further: potency means the concentration at half of the fitted maximal effect; nearly all actives have a fitted effect of over 55% in size
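Seeded 400 DT40-hTDP1 cells/well (vehicle DMSO, no 20 nM CPT); pinned compounds; ≥48 hr at 37 °C; CellTiter-Glo luminescence as viability measure.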
Six1-Eya2 blk: qHTS Assay for Inhibitors of the Six1/Eya2 Interaction; Homeobox protein SIX1 (Homo sapiens) + Protein phosphatase EYA2 (Homo sapiens), …; AlphaScreen GST-Six1/His-Eya2 binding, biochemical; active compounds read low; activity change, % (test concentration not listed); actives 0.56% (n = 360,000); in the data active means activity change below about -65%; inconclusive means mostly about -30% to -63%
Target sequence (O00167 whole entry, looked up): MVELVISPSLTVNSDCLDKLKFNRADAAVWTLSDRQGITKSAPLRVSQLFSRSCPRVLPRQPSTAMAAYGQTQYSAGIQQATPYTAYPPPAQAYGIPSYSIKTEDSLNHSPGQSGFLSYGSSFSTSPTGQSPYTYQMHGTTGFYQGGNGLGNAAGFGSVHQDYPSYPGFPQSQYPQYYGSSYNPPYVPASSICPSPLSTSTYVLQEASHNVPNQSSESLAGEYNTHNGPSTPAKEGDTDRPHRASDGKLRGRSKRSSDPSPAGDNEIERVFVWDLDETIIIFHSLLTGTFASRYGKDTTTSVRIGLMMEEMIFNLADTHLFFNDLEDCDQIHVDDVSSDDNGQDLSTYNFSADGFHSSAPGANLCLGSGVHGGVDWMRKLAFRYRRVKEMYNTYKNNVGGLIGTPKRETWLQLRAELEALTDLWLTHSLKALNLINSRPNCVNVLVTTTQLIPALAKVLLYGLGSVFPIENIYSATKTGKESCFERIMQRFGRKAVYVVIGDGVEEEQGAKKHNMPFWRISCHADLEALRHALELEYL
Target sequence (Q15475 whole entry, looked up): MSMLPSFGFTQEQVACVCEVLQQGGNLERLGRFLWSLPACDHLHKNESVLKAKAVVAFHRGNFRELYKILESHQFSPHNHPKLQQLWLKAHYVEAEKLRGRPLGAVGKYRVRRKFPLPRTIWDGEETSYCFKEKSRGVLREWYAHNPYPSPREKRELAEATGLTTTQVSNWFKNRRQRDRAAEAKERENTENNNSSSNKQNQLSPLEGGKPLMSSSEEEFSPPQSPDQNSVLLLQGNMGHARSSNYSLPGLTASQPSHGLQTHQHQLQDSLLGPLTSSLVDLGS
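GST-Six1 + His-Eya2 (5X stock: 250/500 nM); Tris pH 8.0, 300 mM NaCl, 0.05% BSA, 0.02% Tween 20; GSH donor/Ni acceptor beads; 1 h 37 °C dark; AlphaScreen readout.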
CtBP-E1A blk: qHTS Assay for Inhibitors of the CtBP/E1A Interaction. AlphaScreen GST-E1A/His-CtBP binding, 1536-well; active compounds read low. activity change, % (concentration not given with the values). AID 651724, 2012. actives 0.49% (n = 340,000); in the data active means activity change below about -65%; inconclusive means mostly about -30% to -63%
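Steps: dispense buffer (Tris pH 8.0, NaCl 300 mM, TCEP 1 mM, BSA, Tween 20); add 5X protein mix (GST-E1A, His-CtBP, 125 nM each); pin 23 nL compound; 2 h at 37 °C, dark; add 5X beads (50 ug/mL); 1 h; read.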
TDP1 cell CPT: qHTS for Inhibitors of human tyrosyl-DNA phosphodiesterase 1 (TDP1): qHTS in cells in presence of CPT. chicken DT40 Tdp1-/-;hTDP1 cells + 20 nM CPT, ATP luminescence, 48 h. actives 12% (n = 420,000). AID 686979, 2013. Potency, µM (top dose mostly 46.2 µM), for inactives: top-dose activity change, negative = growth inhibition, actives largely listed as inhibitors; further: potency means the concentration at half of the fitted maximal effect; nearly all actives have a fitted effect of over 55% in size
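Chicken DT40 Tdp1-/- cells complemented with human TDP1, 400 cells/well, exposed to compounds plus 20 nM camptothecin for at least 48 h at 37 C; viability read as ATP content by CellTiter-Glo luminescence.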
IL1B secr inh: qHTS for Inhibitors of Inflammasome Signaling: IL-1-beta AlphaLISA Primary Screen; THP-1 LPS/ATP IL-1B secretion, AlphaLISA, 16 h; active compounds read low; activity change, % at 57.5 µM; actives 4.7% (n = 360,000); in the data active means activity change below about -50%; inconclusive means mostly about -30% to -49%
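THP-1 cells pretreated 1 hr with compounds (up to 57.5 uM final), then stimulated with LPS (250 ng/mL final) plus ATP (1.25 mM final); secreted IL-1B measured by AlphaLISA after 16 hr, decreased signal indicating inhibition.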
TDP1 block: qHTS Assay for Inhibitors of Tyrosyl-DNA Phosphodiesterase (TDP1) | AID 485290, 2010 | Tyrosyl-DNA phosphodiesterase 1 (Homo sapiens), Q9NUW8 | Potency, µM (top dose mostly 130 µM), for inactives: at the top dose activity change, negative = inhibition, most hits filed as inhibitors | recombinant TDP1, AlphaScreen DNA substrate cleavage | actives 0.28% (n = 350,000); further: potency means the concentration at half of the fitted maximal effect; nearly all actives have a fitted effect of over 40% in size
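Here, a 5' biotin and 3' phosphotyrosine-FITC DNA oligonucleotide reports Tdp1 activity: intact substrate bridges AlphaScreen beads, while cleavage leaves a 3' phosphate and drops signal. All incubations at room temperature.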
Numbers without * were called inactive; i = inactive; ? = inconclusive; nt = no result shown; [ ] = another dose, or the depositor's remark. Unless noted, the call rests on the fitted dose curve; in most records, active means well fitted curve in the direction sought with a large enough effect; inconclusive means small, poorly fitted or top-dose-only effect, or another doubt; inactive means no such curve, though single readings can be large; an effect the other way counts as inactive or inconclusive. On the % scale 0 is the no-effect control and ±100 the full control effect.

SMILES | TDP1 cell noCPT | Six1-Eya2 blk | CtBP-E1A blk | TDP1 cell CPT | IL1B secr inh | TDP1 block
COc1ccc(-c2csc(NC(=O)CCS(=O)(=O)c3ccccc3)n2)c(OC)c1 | 8.2µM* | -1 | 5 | ? | -88* | 3%
Cc1cc(C)c2c(c1)/C(=C/C(=O)c1ccc(Br)s1)C(=O)N2 | 3.7µM* | 2 | -1 | 4.6µM* | -106* | 10%
CC1=NC(=O)C(N=Nc2ccccc2)N1c1ccccc1 (stereo not drawn) | -14% | ? | ? | -6% | 4 | 13%[56.1 µM]
COc1ccc(Nc2ccc(Cl)cc2)c(C(=O)O)c1 | -20% | -13 | -3 | -9% | 2 | 8%
CN1CCN(S(=O)(=O)c2ccc3ccccc3c2)CC1 | 1% | 0 | 1 | 1% | -3 | 3%
COc1ccc(OCC(=O)Nc2ccc(N3CCN(C(=O)c4ccccc4)CC3)c(Cl)c2)cc1 | 12µM* | -18 | -3 | ? | i | 4%
CCOc1ccc(CC(=NCCO)C2=C(O)CC(C)(C)CC2=O)cc1OCC | -6% | 0 | -7 | -1% | 6 | -1%
Cc1ccc(C)c(SCC(=O)Nc2ccc(C)c(S(=O)(=O)N3CCOCC3)c2)c1 | 13µM* | -1 | -12 | 23µM* | -6 | -5%
Cc1nn(Cc2ccccc2Cl)c(C)c1NC(=O)c1cc(-c2ccc(F)cc2)on1 | -21% | 1 | 2 | ? | 20 | 7%
COc1cc2c(cc1OC)CN(C(=O)c1ccc(S(=O)(=O)N3CCCCC3)cc1)CC2 | 16µM* | -5 | -7 | 26µM* | -2 | 2%
O=c1[nH]c(Nc2ccccc2)cc2cc(Br)ccc12 | 18µM* | -3 | -6 | ? | 36 | nt
O=C(Nc1ccc(N2CCN(C(=O)c3cccs3)CC2)cc1)c1ccccc1Cl | 12µM* | 6 | 0 | 15µM* | -57* | -1%
Cc1cccc(Nc2nc(-c3ccc(O)cc3O)cs2)n1 | ? | -9 | -13 | 13% | -90* | 12%
Cc1ccc2c(c1)c1c3n2CCN(CC(N)=O)C3CCC1 (stereo not drawn) | ? | 0 | -8 | ? | -2 | nt
CCC(=O)N1CCc2cc(S(=O)(=O)Nc3ccc4c(c3)OCCO4)ccc21 | 5.2µM* | 3 | 0 | 9.2µM* | ? | 5%
O=C(N/N=C/C(c1ccccc1)c1ccccc1)c1ccccc1F | -17% | -3 | -23 | 19% | -6 | 5%
CCC1CSC(Nc2ccc(C(=O)/C=C/c3ccc(Br)cc3)cc2)=N1 (stereo not drawn) | ? | -1 | 3 | ? | -93* | -3%
COc1ccccc1OCCn1cc(/C=N/NC(N)=S)c2ccccc21 | 29µM* | -23 | nt | ? | -2 | 10%
COc1ccc(N2CC(C(=O)Nc3nc4ccc(OC)cc4s3)CC2=O)cc1 (stereo not drawn) | ? | ? | 5 | -3% | -5 | nt
COc1ccccc1Nc1nc2c(s1)CCC2 | ? | -3 | -6 | 15µM* | -11 | -1%
COc1ccccc1NC(=O)c1cc2c(CO)cnc(C)c2oc1=Nc1ccccc1 | 8.2µM* | 4 | -4 | ? | 48 | nt
CCOC(=O)COc1ccc2c3c(c(=O)oc2c1C)CCC3 | ? | -24 | 4 | -3% | 7 | -2%
COc1ccc(Oc2nc3c(c(=O)n(C)c(=O)n3C)n2C)cc1 | -25% | 0 | 3 | ? | 0 | nt
CCOC(=O)Cn1nnnc1C(C(C)C)N(Cc1cc2c(C)cc(C)cc2[nH]c1=O)C1CCCC1 (stereo not drawn) | 21µM* | -14 | -3 | 23µM* | ? | 3%
c1ccc(Cc2nn3c(COc4ccccc4)nnc3s2)cc1 | 18µM* | 2 | -5 | ? | -6 | -3%
SMILES | TDP1 cell noCPT | Six1-Eya2 blk | CtBP-E1A blk | TDP1 cell CPT | IL1B secr inh | TDP1 block
Cc1ccc(/C=N/NC(=O)c2ccccn2)s1 | ? | -19 | 10 | ? | -8 | 0%
COc1ccc(OC)c(NC(=O)CCCc2nnc3n(C(C)C)c(=O)c4sccc4n23)c1 | ? | nt | nt | -17% | nt | 3%
COC(=O)c1c(C)oc(C)c1S(=O)(=O)NCC1CC1 | 2% | -12 | -1 | -9% | 8 | nt
COc1ccc(CN2CCN(S(=O)(=O)c3ccc(NC(C)=O)cc3)CC2)c(OC)c1OC | ? | 0 | nt | 16µM* | -4 | -6%
O=C(NCC(=O)N1CCN(Cc2ccccc2)CC1)c1cccs1 | 4% | 2 | -8 | -6% | -1 | -1%
CCOc1ccc(NC(=O)Cn2c(=O)n(CC3CCCO3)c(=O)c3ccccc32)cc1 (stereo not drawn) | -25% | -8 | -4 | -13% | -10 | 0%
O=C(Nc1ccccc1F)c1ccccc1C(=O)Nc1ccccc1F | 0% | 13 | 7 | 0% | 12 | nt
CCCc1cc(NCCCN(C)C)n2c(nc3ccccc32)c1C#N | ? | 9 | nt | -5% | -5 | nt
O=C1c2ccccc2C(=O)N1CC(=O)N1c2ccccc2CCc2ccccc21 | ? | -8 | -2 | -17% | 63 | 0%
NS(=O)(=O)c1ccc(NC(=O)CSc2nc(Nc3ccccc3)nc(N3CCOCC3)n2)cc1 | 16µM* | -7 | 4 | 21µM* | -18 | 4%
Cc1nn(-c2ccc(F)cc2)c(C)c1CN1CCN(Cc2ccccc2)C(CCO)C1 (stereo not drawn) | ? | -3 | 7 | ? | 8 | nt
Cc1nn(-c2ccccc2)c(C)c1/C=N/NC(=O)c1cc(O)cc(O)c1 | -14% | -28 | ? | 2% | -7 | 0%
O=C(Nc1ccc(Cn2cccn2)cc1)c1ccc(COc2ccc(Br)cc2)cc1 | -19% | 3 | 9 | -19% | 13 | -2%
C[C@@H]1CN([C@@H](C)CO)S(=O)(=O)c2ccc(Br)cc2O[C@H]1CN(C)C(=O)C1CCOCC1 | -3% | 8 | -7 | 9% | -5 | nt
CC1(C)CC(=O)c2sc(NS(=O)(=O)c3cc(Cl)ccc3Cl)nc2C1 | 6% | 1 | -2 | 4% | 25 | 3%[0.0935 µM]
CN(C(=O)c1ccc2c(Cl)c3c(nc2c1)CCC3)c1ccccc1 | ? | 3 | -2 | ? | -5 | -1%
Cc1csc(NC(=O)CCC(=O)c2cccs2)n1 | -23% | -4 | -15 | -5% | 9 | 4%
CCC(=O)N1CCN(c2ccc(Cl)cc2NC(=O)c2ccc3c(c2)OCCO3)CC1 | ? | -1 | -2 | 16µM* | -12 | 1%
